# Measurements as given in the OligoGym collection.
# Molecular target: TUBAL3
# Test: pooled miR-30 sensor sort-seq; sequence = guide strand
# Conditions: shRNA
# Also: reference of the scale not given here.
row,Sequence,sensor-assay potency score (higher = more potent)
1,TTGTCCACCATGAAGGTACAGT,-0.604
2,ATTGTTGGCAGCATCCTCCTTT,0.0651
3,TTTGTCAGCAGAGACGATGGGG,0.442
4,TTCAATTAGGTCTACATTCAAG,-1.3
5,TTAAGAGAGACGTAAACCCTGA,-0.309
6,TAAGGTACCAGGTTGGTCTGGA,0.512
7,TAGTGTGGAACCTAGAGTCTTG,-0.173
8,TAGACCGAGAACTCCAGCTTAG,-0.779
9,TTCTCTGAGGTACCAGTGCAGA,-1.43

# Molecular target: TUBB2B
# Test: as above
# Conditions: shRNA
row,Sequence,sensor-assay potency score (higher = more potent)
1,TCGTTGTCAATGCAGTAGGTTT,-1.57
2,TAAACATTGATTCTCTCCAGCT,-0.472
3,ATGCTCATCACTGATGACCTCC,-0.227
4,AACACGAAATTGTCTGGTCTGA,-0.953
5,AACATTGATTCTCTCCAGCTGC,-0.381
6,GTAAACATTGATTCTCTCCAGC,-1.79
7,TAACCGAATCCATCGTGCCTGG,-0.853
8,TAGTAAACATTGATTCTCTCCA,0.0212
9,TTCCACCAGCTGGTGGACCGAG,-1.21
10,TCCATGGTAACTGCCAGTGGGG,-1.71
11,ATGCAGTAGGTTTCATCTGTGT,-0.689
12,TTCATTGTAGTAAACATTGATT,-0.873

# Molecular target: TUBGCP5
# Test: as above
# Conditions: shRNA
row,Sequence,sensor-assay potency score (higher = more potent)
1,TTGATCTTGTTCTTCTAACGGT,0.145
2,TACAACTCTATACAGTATCTAC,-0.752
3,TTAATCTCTTCCAACTAGCAGC,-0.324
4,TTTGTGGCTGTTGACATCCAAG,-1.62
5,TAGATAGACGTGAACTATCTTC,-0.283
6,ATCTCTTCCAACTAGCAGCTTT,-0.582
7,TATTGTAGTATCATTATTGATG,-0.448
8,TGGATCATGAACATCATCCAGT,-0.749
9,TAACGGTGTCCTGTCTACCTGA,-0.629
10,TAAACTATGAGGAAACTGGGAG,0.101
11,TTTTTCTGCAGTACTAACCAGT,-0.246
12,TTCTGTTTTGATCTTGTTCTTC,0.0443

# Molecular target: TULP4
# Test: as above
# Conditions: shRNA
row,Sequence,sensor-assay potency score (higher = more potent)
1,TTTCTGACTCTTCACTTTCTTC,-1.27
2,AACATTGTAGAACTTGACCATG,-1.37
3,TACAGCTGTCGTCTGGTTGGTC,-0.0173
4,TTGTAGAACTTGACCATGGCAC,0.0563
5,TTTGTCTTATTCAACTTCTTTG,-1.04
6,TTTTATAGATTACTGCACCGAG,0.0761
7,TAAATTAATATAGTCCATGGAA,-0.711
